Screening data deposited in PubChem by ICCB-Longwood Screening Facility, Harvard Medical School.
CapD inh – CapD enzyme inhibition; purified CapD enzyme, fluorescence intensity read-out; hits give low values; z-score (test concentration not listed); hit rate 0.23% among 140,000; in the data active = z-score mostly below about -2.9, no sharp cut-off; inactive = mostly above about -1.9
The depositor's hits bear a star; ! = repeats disagree. The entries come from a sample that favours hits as a whole.

SMILES	CapD inh
CCN1C(=O)c2ccccc2S(=O)c2ccc(C(=O)NCCc3ccc(C)cc3)cc21 (stereo unspecified)	-0.81
CCOC(=O)C1=C(C)NC(C)=C(C(=O)OCC)C1c1cn(-c2ccccc2)nc1-c1ccc(OCC)c([N+](=O)[O-])c1	-0.16
CN1/C(=C/C(=O)c2ccco2)Sc2ccccc21	-2
CN1/C(=C\C=Nc2cccc(C(=O)O)c2)C(C)(C)c2ccccc21	-0.36
O=C1CCCC2=C1C(c1ccco1)c1c([nH]n(-c3ccccc3)c1=O)N2 (stereo unspecified)	-2.6
CSC1=N/C(=C/c2ccco2)C(=O)N1	-2.9
CCCN1C(=O)c2ccccc2C(C(=O)O)C1c1ccc(OC)cc1 (stereo unspecified)	0.45
CC(=O)Nc1cccc(C(=O)NC(C)c2ccccc2)c1 (stereo unspecified)	0.08
Cc1ccc(NC2OC(CO)C(O)C2O)cc1C (stereo unspecified)	0.56
COc1ccccc1Nc1nc2nonc2nc1Nc1ccc(Cl)cc1	-0.74
Cc1ccc(C)n1-c1ccc(C(=O)O)cc1	-13*
O=C(Nc1ccc2ccccc2c1)C1CCCN1C(=O)OCc1ccc(-c2ccccc2)cc1 (stereo unspecified)	-0.52
CCCCN(CCCC)CCC(=O)NN1S(=O)(=O)c2ccccc2S1(=O)=O	-2.5
O=C1S/C(=C\c2ccco2)C(=O)N1c1ccccc1	-2.4*
Cc1ccc(-c2nc(S(=O)(=O)c3ccc(C)cc3)c(N(C)C)o2)cc1	-0.24
CSC(SC)=C(C#N)C(=O)c1cccc(C)c1	-1.5
COc1ccc(NC(C)=O)cc1C	6.2
Cc1ccc(/C=C2\N=C(c3ccccc3)OC2=O)o1	-2.7
CCOc1cc(C(=O)Nc2c3c(nn2-c2ccc(OC)cc2)CSC3)cc(OCC)c1OCC	0.005
CCCC(=O)Oc1ccc(N(C(=O)CCC)S(=O)(=O)c2ccccc2)cc1	-0.49
CNc1ccccc1C(N)=O	75
CC(Oc1ccccc1)C(=O)n1c(=O)oc2ccccc21 (stereo unspecified)	0.055
CC(=O)Nc1ccc2nc(C)sc2c1	-5.7*
Cc1nn(-c2ccc(F)cc2)c(Cl)c1C=Nc1cccc(C#N)c1	-0.73
CC1=NN(c2cccc(S(N)(=O)=O)c2)C(=O)C1	-0.93
SMILES	CapD inh
Cc1nnc(C)n1/N=C/C=C\c1ccco1	-4.4*
O=C1NC(=S)N(c2ccccc2)C(=O)/C1=C/C=C/c1ccco1	-1
CCN(CCOC(=O)NNC(=O)c1sc(-c2ccccc2)nc1C)c1ccc(N=Nc2ccc([N+](=O)[O-])cc2)cc1	-0.53
C[n+]1c(-c2ccccc2)oc2ccc3[nH]ccc3c21	-0.34
CN(C(=O)c1ccc(-c2nc3ccccc3s2)s1)c1ccccc1	0.47
COc1cc(OC)nc(CSc2ccc(NC(=O)c3ccc(C(C)(C)C)cc3)cc2)n1	0.035
CCOc1ccc(C2=NN3C(C2)c2cc(Cl)ccc2OC3c2cc(OC)ccc2OC)cc1 (stereo unspecified)	0.45
CC(=O)Oc1ccc(N(C(C)=O)S(=O)(=O)c2ccccc2)cc1	-4.2*
CC1CN(c2cc(=O)n(-c3ccc(Cl)cc3)c(=O)[nH]2)CC(C)O1 (stereo unspecified)	-4.1*
CC(=O)N1CCC(N(c2ccc3c(c2)CCN3C(C)=O)S(=O)(=O)c2ccc(Cl)cc2)CC1	-0.34
N=C1S/C(=C\c2ccco2)C(=O)N1c1ccc(Oc2ccccc2)cc1	-0.19
Nc1ccccc1SCc1cccc(Cl)c1F	0.61
O=C1CSC(N=Nc2c(O)[nH]c3ccccc23)=N1	-4.1*
CCN(CC)c1ncc2c(=S)[nH]c(=S)[nH]c2n1	-1.5
Cc1cc(C(C)(C)C)cc(C)c1I	0.22
CC(=O)Oc1ccc(C2Nc3ccc(C)cc3C3C=CCC32)c(OC(C)=O)c1 (stereo unspecified)	0.035
Cc1cc(/C=C2\C(=O)NC(=O)N(c3ccc(F)cc3)C2=O)c(C)n1-c1cccc(C(=O)O)c1	-1.6
Cc1ccc(/C=C2\N=C(c3ccc(C4=N/C(=C\c5ccc(C)o5)C(=O)O4)cc3)OC2=O)o1	-0.43
Cc1ccc(/C=C2\CC/C(=C\c3ccc(C)o3)C2=O)o1	1.2
COc1ccc(-c2cc(-c3ccc(OC)c(OC)c3)nc(N)c2C#N)cc1	70
Cc1cc(C(=O)O)c(C)n1-c1ccc(Cl)cc1	-0.14
COc1cc(/C=C2\SC(=S)N(C(C(=O)O)C(C)C)C2=O)cc(OC)c1O (stereo unspecified)	-0.36
Brc1ccccc1[C@@H]1Nc2ccccc2[C@@H]2C=CC[C@@H]21	-0.46
OCCN1CCN(C(c2ccccc2)c2ccc3cccnc3c2O)CC1 (stereo unspecified)	-5.2*
O=C(Nc1ccccc1Sc1ncc(-c2ccc(Cl)cc2)cn1)c1cccc(C(F)(F)F)c1	-0.69
Cc1onc(-c2c(Cl)cccc2Cl)c1C(=O)NC1CCN(Cc2ccccc2)CC1	0
Cc1noc(/C=C/N2CCOCC2)c1S(=O)(=O)N(C)CC(=O)NC1CCCCC1	-5.5*
CC1(C)SC(=S)N(/N=C/c2ccco2)C1N(O)C(=O)Nc1cccc(Cl)c1 (stereo unspecified)	-0.69
COc1ccc(N(C(=O)c2ccncc2)S(=O)(=O)c2cccs2)cc1	-8.5*
